What all share (settings): mRNA level, 48 h; actives raise or lower the signal
Read-out in assay [1]: Alkaline Phosphatase, Placental (ALPP) gene, ALPP (gene 250)
Description: LTEA_HepaRG_ALPP: Life Technologies and Expression Analysis (LTEA) Assay for Alkaline Phosphatase, Placental (ALPP) gene using HepaRG (AID 2283468).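 On AC50: differentiated human HepaRG liver cells in serum-free induction medium.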 The method in brief: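 ALPP transcript level, measured by qRT-PCR and normalized to three housekeeping genes (ACTB, GAPDH, POLR2A), after 48 h dosing of differentiated HepaRG in serum-free induction medium. Top concentration 100 uM with half-log dilutions (8 points, 0.5% DMSO, duplicates); bidirectional fitting relative to DMSO.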

Read-out in assay [2]: Bcl-2 (BAD) gene, BAD (gene 572)
The assay can be described thus: LTEA_HepaRG_BAD: Life Technologies and Expression Analysis (LTEA) Assay for Bcl-2 (BAD) gene using HepaRG (AID 2283469). The method in brief: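 Read-out: qRT-PCR of BAD mRNA, normalized to three housekeeping genes. Human HepaRG cultures got 48 h chemical exposure in 0.5% DMSO, duplicate eight-point half-log series topping at 100 uM. Gain or loss of signal fitted versus DMSO vehicle.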

Read-out in assay [3]: Bcl-2 (BAX) gene, BAX (gene 581)
Description: LTEA_HepaRG_BAX: Life Technologies and Expression Analysis (LTEA) Assay for Bcl-2 (BAX) gene using HepaRG (AID 2283470). An outline of the steps: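 Gene expression measured by Fluidigm qRT-PCR with three housekeeping genes for normalisation. HepaRG cells, plated 48 h beforehand, treated 48 h at up to 100 uM (8-point, half-log) in 0.5% DMSO. Bidirectional fitting versus DMSO.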

Read-out in assay [4]: adenosine kinase (ADK) gene, ADK (gene 132)
Description: LTEA_HepaRG_ADK: Life Technologies and Expression Analysis (LTEA) Assay for adenosine kinase (ADK) gene using HepaRG (AID 2283471). The method in brief: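 Read-out is ADK transcript level measured by qRT-PCR and normalised to three housekeeping genes. Cells are human HepaRG, dosed for 48 h at up to 100 uM in 0.5% DMSO. Gain or loss of signal is fitted against DMSO controls.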

Read-out in assay [5]: Alpha-fetoprotein (AFP) gene, AFP (gene 174)
Description: LTEA_HepaRG_AFP: Life Technologies and Expression Analysis (LTEA) Assay for Alpha-fetoprotein (AFP) gene using HepaRG (AID 2283472). An outline of the steps:
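AFP transcript measured by TaqMan qRT-PCR with three housekeeping genes for normalization, after 48 h chemical treatment of HepaRG cells (top 100 uM, half-log steps, 0.5% DMSO). Gain or loss fitted against vehicle.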

Read-out in another assay: BCL2L11 (gene 10018)
Description: LTEA_HepaRG_BCL2L11: Life Technologies and Expression Analysis (LTEA) Assay for Bcl-2 (BCL2L11) gene using HepaRG (AID 2283473). An outline of the steps: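 BCL2L11 transcript levels are measured by Fluidigm qRT-PCR, normalized to three housekeeping genes. HepaRG cultures were plated 48 h, then treated 48 h with test chemical (top 100 uM, half-log, 0.5% DMSO vehicle); curves were fitted bidirectionally against DMSO.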

Read-out in assay [6]: Apoptosis regulator Bcl-2 (Homo sapiens) (UniProt P10415)
The assay can be described thus: LTEA_HepaRG_BCL2: Life Technologies and Expression Analysis (LTEA) Assay for Bcl-2 gene using HepaRG (AID 2283475). An outline of the steps:
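qRT-PCR of BCL2 transcript, normalized to three housekeeping genes (ACTB, GAPDH, POLR2A), after 48 h chemical exposure of HepaRG cells; concentrations top 100 uM with half-log dilutions, 0.5% DMSO vehicle, duplicates; changes up or down fitted relative to vehicle.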

Read-out in assay [7]: Bcl-2 (BID) gene, BID (gene 637)
Description: LTEA_HepaRG_BID: Life Technologies and Expression Analysis (LTEA) Assay for Bcl-2 (BID) gene using HepaRG (AID 2283476). An outline of the steps: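 Duplicate 48 h treatments of HepaRG cells in serum-free induction medium spanned 100 uM downward in half-log steps, 0.5% DMSO. Transcript change quantified by qRT-PCR against three housekeeping genes, fitted up or down versus DMSO.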

Read-out in the next assay: Caspase-3 (Homo sapiens) (UniProt P42574)
The assay can be described thus: LTEA_HepaRG_CASP3: Life Technologies and Expression Analysis (LTEA) Assay for cysteine-aspartic acid protease (CASP3) using HepaRG (AID 2283477). An outline of the steps: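 Expression of CASP3 was quantified by TaqMan qRT-PCR against three housekeeping genes (ACTB, GAPDH, POLR2A), bidirectionally versus 0.5% DMSO. HepaRG cultures received compounds in duplicate, top 100 uM with half-log steps, for 48 h in serum-free induction medium.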

Read-out in assay [8]: Cytochrome P450 (CYP24A1), CYP24A1 (gene 1591)
The assay can be described thus: LTEA_HepaRG_CYP24A1: Life Technologies and Expression Analysis (LTEA) Assay for Cytochrome P450 (CYP24A1) using HepaRG (AID 2283478). An outline of the steps:
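mRNA of CYP24A1 quantified by TaqMan qRT-PCR (ACTB/GAPDH/POLR2A normalization) after 48 h chemical exposure of HepaRG cells, top concentration 100 uM, half-log steps, 0.5% DMSO vehicle, duplicates. Curves fitted bidirectionally against DMSO baseline.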

Read-out in assay [9]: Cytochrome P450 (CYP1A2), CYP1A2 (gene 1544)
Description: LTEA_HepaRG_CYP1A2: Life Technologies and Expression Analysis (LTEA) Assay for Cytochrome P450 (CYP1A2) using HepaRG (AID 2283479). An outline of the steps: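 CYP1A2 transcript measured by TaqMan qRT-PCR against three housekeeping genes after 48-hour chemical exposure of HepaRG cells. Eight-point half-log series topping at 100 uM in 0.5% DMSO, duplicates; gain or loss fitted relative to vehicle.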

Read-out in assay [10]: cysteine-aspartic acid protease (CASP8), CASP8 (gene 841)
The assay can be described thus: LTEA_HepaRG_CASP8: Life Technologies and Expression Analysis (LTEA) Assay for cysteine-aspartic acid protease (CASP8) using HepaRG (AID 2283480). The method in brief:
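CASP8 transcript measured by TaqMan qRT-PCR with ACTB/GAPDH/POLR2A normalization, after 48 h chemical exposure of HepaRG cells in serum-free induction medium. Eight concentrations, top 100 uM, half-log steps, 0.5% DMSO vehicle; fits in both directions versus DMSO.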

Read-out in assay [11]: Cytochrome P450 (CYP2B6), CYP2B6 (gene 1555)
The assay can be described thus: LTEA_HepaRG_CYP2B6: Life Technologies and Expression Analysis (LTEA) Assay for Cytochrome P450 (CYP2B6) using HepaRG (AID 2283481). An outline of the steps:
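CYP2B6 transcript level quantified by qRT-PCR against three housekeeping genes, fitted bidirectionally relative to DMSO. HepaRG cultures received chemicals for 48 h, 8-point half-log series from 100 uM in 0.5% DMSO, duplicate wells, serum-free induction medium.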

Read-out in assay [12]: Cytochrome P450 2C19 (Homo sapiens) (UniProt P33261)
The assay can be described thus: LTEA_HepaRG_CYP2C19: Life Technologies and Expression Analysis (LTEA) Assay for CYP2C19 using HepaRG (AID 2283482). The method in brief:
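CYP2C19 transcript levels by qRT-PCR, normalized to three housekeeping genes, in HepaRG cells after 48 h chemical exposure. Eight-point half-log series topping at 100 uM, 0.5% DMSO vehicle. Increases and decreases both fitted against DMSO.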

Read-out in another assay: CYP2C8 (gene 1558)
Description: LTEA_HepaRG_CYP2C8: Life Technologies and Expression Analysis (LTEA) Assay for CYP2C8 using HepaRG (AID 2283483). An outline of the steps: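 CYP2C8 expression measured by TaqMan qRT-PCR and normalized to three housekeeping genes. HepaRG cultures were treated for 48 h with an eight-point half-log series topping at 100 uM, vehicle 0.5% DMSO, duplicates; fitted both directions against DMSO.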

Read-out in the next assay: CYP2C9 (gene 1559)
Description: LTEA_HepaRG_CYP2C9: Life Technologies and Expression Analysis (LTEA) Assay for CYP2C9 using HepaRG (AID 2283484). The method in brief: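 CYP2C9 transcript level, quantified by TaqMan qRT-PCR against three housekeeping genes, was fitted bidirectionally relative to 0.5% DMSO. HepaRG cultures were treated 48 h, in duplicate, at eight half-log concentrations topping at 100 uM.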

Read-out in another assay: CYP2E1 (gene 1571)
Description: LTEA_HepaRG_CYP2E1: Life Technologies and Expression Analysis (LTEA) Assay for CYP2E1 using HepaRG (AID 2283485). An outline of the steps:
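CYP2E1 transcript measured by Fluidigm qRT-PCR against three housekeeping genes in human HepaRG cells treated 48 h (top 100 uM, half-log steps, 0.5% DMSO vehicle). Gain or loss fitted relative to DMSO baseline.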

Read-out in another assay: CYP4A11 (gene 1579)
Description: LTEA_HepaRG_CYP4A11: Life Technologies and Expression Analysis (LTEA) Assay for CYP4A11 using HepaRG (AID 2283486). An outline of the steps:
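Readout is CYP4A11 transcript level by qRT-PCR, normalized to three housekeeping genes and fitted bidirectionally against 0.5% DMSO. Human HepaRG cells were treated 48 h, in duplicate, with an 8-point half-log series topping at 100 uM.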

Read-out in assay [13]: Cytochrome P450 3A4 (Homo sapiens) (UniProt P08684)
Description: LTEA_HepaRG_CYP3A4: Life Technologies and Expression Analysis (LTEA) Assay for CYP3A4 using HepaRG (AID 2283487). An outline of the steps:
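HepaRG, 48 h exposure, 8-pt CRC from 100 uM (half-log), 0.5% DMSO, duplicates; serum-free induction medium. Readout: CYP3A4 mRNA, qRT-PCR, ACTB/GAPDH/POLR2A normalization. Bidirectional fit vs DMSO.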

Activity calls are given as the source filed them. How the source made its calls: active means hit-call score of the fitted dose curve at least 0.9, where 1 is the maximum; inactive means score below 0.9.

Cytochrome P450 3A4 (Homo sapiens), sequence (P08684 whole entry, looked up): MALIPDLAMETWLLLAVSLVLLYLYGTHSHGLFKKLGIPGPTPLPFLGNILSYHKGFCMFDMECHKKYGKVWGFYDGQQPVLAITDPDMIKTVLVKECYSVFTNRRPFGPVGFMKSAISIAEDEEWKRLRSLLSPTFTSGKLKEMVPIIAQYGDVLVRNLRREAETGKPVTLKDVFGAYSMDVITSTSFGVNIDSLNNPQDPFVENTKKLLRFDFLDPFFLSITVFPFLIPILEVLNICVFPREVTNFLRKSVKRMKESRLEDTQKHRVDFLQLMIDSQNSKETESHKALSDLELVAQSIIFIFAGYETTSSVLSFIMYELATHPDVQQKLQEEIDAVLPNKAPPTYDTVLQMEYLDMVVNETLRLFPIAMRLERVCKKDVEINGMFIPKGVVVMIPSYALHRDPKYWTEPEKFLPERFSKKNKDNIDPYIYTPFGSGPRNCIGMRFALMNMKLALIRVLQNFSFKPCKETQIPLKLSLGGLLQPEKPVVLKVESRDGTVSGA
Cytochrome P450 2C19 (Homo sapiens), sequence (P33261 whole entry, looked up): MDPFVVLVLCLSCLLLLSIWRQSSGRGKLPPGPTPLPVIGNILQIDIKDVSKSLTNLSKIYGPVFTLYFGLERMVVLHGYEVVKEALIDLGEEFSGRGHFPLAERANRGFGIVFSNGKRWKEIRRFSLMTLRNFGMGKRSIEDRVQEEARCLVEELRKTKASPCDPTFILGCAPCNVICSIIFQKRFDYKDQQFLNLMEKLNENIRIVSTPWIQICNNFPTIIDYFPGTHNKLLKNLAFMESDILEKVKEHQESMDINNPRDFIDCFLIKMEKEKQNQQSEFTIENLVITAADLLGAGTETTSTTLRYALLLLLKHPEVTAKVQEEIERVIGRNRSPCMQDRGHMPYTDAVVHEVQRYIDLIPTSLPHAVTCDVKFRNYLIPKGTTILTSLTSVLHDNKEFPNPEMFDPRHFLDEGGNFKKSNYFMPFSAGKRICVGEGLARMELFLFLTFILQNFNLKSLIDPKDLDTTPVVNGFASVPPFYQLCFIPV
Apoptosis regulator Bcl-2 (Homo sapiens), sequence (P10415 whole entry, looked up): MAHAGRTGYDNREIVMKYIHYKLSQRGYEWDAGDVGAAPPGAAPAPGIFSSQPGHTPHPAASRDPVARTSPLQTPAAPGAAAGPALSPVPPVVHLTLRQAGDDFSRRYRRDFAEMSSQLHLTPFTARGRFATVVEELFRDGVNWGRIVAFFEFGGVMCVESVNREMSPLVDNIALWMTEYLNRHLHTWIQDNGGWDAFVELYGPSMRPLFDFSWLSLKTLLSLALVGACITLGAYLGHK
Caspase-3 (Homo sapiens), sequence (P42574 whole entry, looked up): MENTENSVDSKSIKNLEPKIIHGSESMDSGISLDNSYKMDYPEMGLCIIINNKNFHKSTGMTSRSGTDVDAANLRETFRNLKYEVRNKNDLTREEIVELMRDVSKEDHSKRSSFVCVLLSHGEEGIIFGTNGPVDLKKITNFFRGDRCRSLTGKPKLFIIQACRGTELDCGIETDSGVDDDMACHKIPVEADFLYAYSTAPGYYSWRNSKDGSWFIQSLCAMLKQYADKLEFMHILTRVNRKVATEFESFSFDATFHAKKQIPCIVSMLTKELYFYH

In the case of `N#CC(CCc1ccc(Cl)cc1)(Cn1cncn1)c1ccccc1` (configuration not stated), the half-maximal activity concentration (AC50) (commonly the concentration at which the activity in the assay is half-maximal) in assay [1] is 21.9 µM (active); in assay [3] it was 68 µM (active); in assay [5], 15.8 µM (active); in assay [6] it was 66.7 µM (active); in assay [9] it was 85.6 µM (active); in [11], 50 µM (active). Moreover, the AC50 in assay [12] was 76.1 µM (active); in the assay with CYP2C8 (gene 1558), 73.7 µM (active); with CYP2C9 (gene 1559), 59.8 µM (active); with CYP2E1 (gene 1571), 27.3 µM (active); with CYP4A11 (gene 1579), 38.8 µM (active); in assay [13] it was 85.9 µM (active). For the same compound, the call (in assay [2]; in assay [4]; with BCL2L11 (gene 10018); in assay [7]; with Caspase-3 (Homo sapiens); in assay [8]) was inactive. Besides, the call in assay [10] was inactive.

For `CN(C)C(=S)SSC(=S)N(C)C`, the outcome (in assay [1]; in assay [2]; in [3]; in assay [4]; in assay [5]; in the assay with BCL2L11 (gene 10018)) was inactive. Also, the compound was called inactive (in assay [6]; in assay [7]; in the assay with Caspase-3 (Homo sapiens); in assay [8]; in assay [9]; in [10]). The compound was called inactive (in [12]; in the assay with CYP2C8 (gene 1558); with CYP2C9 (gene 1559); with CYP2E1 (gene 1571); with CYP4A11 (gene 1579); in assay [13]). In addition, the AC50 in assay [11] is 50 µM (active).

As for `CNC(=S)S`, the outcome (in assay [1]; in assay [2]; in [3]; in assay [4]; in assay [5]; with BCL2L11 (gene 10018)) was inactive. Besides, the result (in [6]; in [7]; with Caspase-3 (Homo sapiens); in [8]; in [10]; in [12]) was inactive. The call (with CYP2C8 (gene 1558); with CYP2C9 (gene 1559); with CYP2E1 (gene 1571); with CYP4A11 (gene 1579); in assay [13]) was inactive. Besides, the AC50 in [9] is 50 µM (active); in assay [11], 29.7 µM (active).

Source of the values: PubChem BioAssay (EPA / NIEHS).
